Data reported in PubChem BioAssay.
Values without a mark were called inactive. The source made the active and inactive calls. Rule as the data show it: active = fold change permeability below about 0.7 or above about 1.3; inactive = in between.

Experiment: compounds altering in vitro BBB leakiness – cell-based, FITC-avidin fluorescence, HTS, primary screen (AID 1963498); also: test concentration not given here
Settings: brain endothelial barrier, actives lie on both sides

Row | Compound | fold change permeability
1 | CCN(CC)CCNC(=O)c1ccc(N)cc1 | 0.8
2 | O=C(NCCO)c1cccc(-c2cc(Nc3ccc(OC(F)(F)F)cc3)ncn2)c1 | 1.4 (active)
3 | Nc1nc2[nH]c(=O)cnc2c(=O)[nH]1 | 1.4 (active)
4 | Cc1ccc(S(=O)(=O)Nc2ccccc2N2CCCCC2)s1 | 1
5 | CN1CCc2cc(Cl)c(O)cc2[C@@H](c2ccccc2)C1 | 0.9
6 | NCCOc1cc(C(=O)Nc2cc(OCCN)c3ccccc3n2)nc(C(=O)Nc2cc(OCCN)c3ccccc3n2)c1 | 0.9
7 | Cc1cc(C(=O)Cn2cc(C#N)ccc2=O)c(C)n1Cc1ccccc1 | 1.7 (active)
8 | COc1ccccc1N1CCN(CCN(C(=O)c2ccc(F)cc2)c2ccccn2)CC1 | 0.8
9 | C=C1C[C@@]23CC[C@H]4[C@@](C)(CCC[C@@]4(C)C(=O)O)[C@@H]2CC[C@]1(O)C3 | 0.9
10 | O=c1[nH]c2cc(C(F)(F)F)ccc2n1-c1cc(C(F)(F)F)ccc1O | 1.3 (active)
11 | COc1cc(C(=O)OCCCN2CCCN(CCCOC(=O)c3cc(OC)c(OC)c(OC)c3)CC2)cc(OC)c1OC | 1.5 (active)
12 | CC(C(=O)O)c1ccc(CC2CCCC2=O)cc1 (stereo not drawn) | 1.5 (active)
13 | Nc1ccc(-c2ccc3ncc4ccc(=O)n(-c5cccc(C(F)(F)F)c5)c4c3c2)cn1 | 1.3 (active)
14 | N#C/C(=C\c1ccc(O)c(O)c1)C(=O)c1ccc(O)c(O)c1 | 1.8 (active)
15 | NCCCNCCSP(=O)(O)O | 0.9
16 | NCCCCC(=O)O | 1.1
17 | CCN1CCC[C@H]1CNC(=O)c1cc(S(N)(=O)=O)ccc1OC | 0.7 (active)
18 | CC(=O)O[C@]1(C(C)=O)CC[C@H]2[C@@H]3C=C(Cl)C4=CC(=O)[C@@H]5C[C@@H]5[C@]4(C)[C@H]3CC[C@@]21C | 1
19 | CN1CCN(C2=Nc3ccccc3Cc3ccccc32)CC1 | 1.2
20 | CSC(N)=NCCC[C@H](N)C(=O)O | 0.7 (active)
21 | N=c1nc(N2CCCCC2)cc(N)n1O | 0.9
22 | Cc1nnc(SCC2=C(C(=O)O)N3C(=O)[C@@H](NC(=O)Cn4cnnn4)[C@H]3SC2)s1 | 0.9
23 | O=C1NCC2(CCN(CCc3ccccc3)CC2)O1 | 1
24 | C[C@]12CC[C@@H]3c4ccc(O)cc4C[C@@H](CCCCCCCCCS(=O)CCCC(F)(F)C(F)(F)F)[C@H]3[C@@H]1CC[C@@H]2O (stereo partly drawn) | 1
25 | COc1cc2nc(N3CCCC3)nc(NCCCCCN3CCCC3)c2cc1OC | 1.2
26 | CCCCCC[C@@H]([C@@H](C)O)n1cnc2c(N)ncnc21 | 0.7 (active)

Row | Compound | fold change permeability
27 | Fc1ccc([C@@H]2CCNC[C@H]2COc2ccc3c(c2)OCO3)cc1 | 1.2
28 | O=C(O)c1cc2cc(F)ccc2[nH]1 | 1.2
29 | CN(C)C/C=C(/c1ccc(Br)cc1)c1cccnc1 | 1.7 (active)
30 | Nc1ccc(S(=O)(=O)Nc2ccnn2-c2ccccc2)cc1 | 1.2
31 | COc1ccc(Br)cc1S(=O)(=O)NC(=O)/C=C/c1ccccc1Cc1ccc2ccccc2c1 | 1.1
32 | COc1ccc(-c2cc(=O)c3c(O)c(OC)c(OC)cc3o2)cc1O | 1.6 (active)
33 | CCCCS(=O)(=O)N[C@@H](Cc1ccc(OCCCCC2CCNCC2)cc1)C(=O)O | 1.5 (active)
34 | CO[C@@]1(NC(=O)CSCC#N)C(=O)N2C(C(=O)O)=C(CSc3nnnn3C)CS[C@@H]21 | 0.9
35 | NC(CCCP(=O)(O)O)C(=O)O (stereo not drawn) | 0.9
36 | O=c1ccc2ccc(O)c(O)c2o1 | 1.2
37 | COCC(=O)O[C@]1(CCN(C)CCCc2nc3ccccc3[nH]2)CCc2cc(F)ccc2[C@@H]1C(C)C | 1.5 (active)
38 | Cc1nc2ccc(NC(=O)Nc3ccnc4cccnc34)cc2o1 | 1.4 (active)
39 | CCN(CC)Cc1ccc(C(=O)N(CCc2ccccc2OC)[C@@H]2CCNC2)cc1 | 0.9
40 | CC(N)(C(=O)O)c1ccc(C(=O)O)cc1 (stereo not drawn) | 0.9
41 | Oc1ccc2c(c1)OC[C@]1(O)Cc3cc(O)c(O)cc3[C@H]21 | 1.7 (active)
42 | O=C(NCCc1nccs1)c1cnc2c(SSc3cccc4cc(C(=O)NCCc5nccs5)cnc34)cccc2c1 | 0.7 (active)
43 | NCCc1cnc[nH]1 | 1.3 (active)
44 | CCN[C@H]1CN(CCCOC)S(=O)(=O)c2sc(S(N)(=O)=O)cc21 | 1.5 (active)
45 | COc1cc([C@@H]2c3cc4c(cc3[C@@H](O[C@@H]3O[C@@H]5CO[C@@H](C)O[C@H]5[C@H](O)[C@H]3O)[C@H]3COC(=O)[C@H]23)OCO4)cc(OC)c1O | 0.9
46 | CN(C)CC[C@@H](c1ccc(Cl)cc1)c1ccccn1 | 1.1
47 | CC(C)=CCC/C(C)=C/CC/C(C)=C/CSc1ccccc1C(=O)O | 1.4 (active)
48 | CC(=O)N=c1sc(S(N)(=O)=O)nn1C | 1.4 (active)
49 | NC1(C(=O)O)CCCCC1 | 1
50 | CN(C)CCc1c[nH]c2ccc(Cn3cncn3)cc12 | 1
51 | Nc1nc(Cl)nc2c1ncn2[C@@H]1O[C@H](CO)[C@@H](O)[C@H]1O | 0.9
52 | CCCC(CCC)C(=O)O | 1.1

Row | Compound | fold change permeability
53 | Cn1cc(C(=O)OCC2CCN(CCNS(C)(=O)=O)CC2)c2ccccc21 | 1
54 | CCOC(=O)Nc1ccc(NCc2ccc(F)cc2)nc1N | 1.6 (active)
55 | Cn1c(=O)c2c(ncn2CC2OCCO2)n(C)c1=O | 1
56 | FC(F)(F)c1ccccc1-n1ccnc1 | 1.2
57 | NC[C@@H]1O[C@H](c2ccccc2)Cc2c1ccc(O)c2O | 1.3 (active)
58 | Nc1ncn([C@@H]2O[C@H](CO)[C@@H](O)[C@H]2O)c(=O)n1 | 1.1
59 | COc1ccc2c(c1OC)C(=O)O[C@@H]2[C@H]1c2c(cc3c(c2OC)OCO3)CCN1C | 1
60 | O=C1CCC(c2ccc(-n3ccnc3)cc2)=NN1 | 1.1
61 | Cc1nc(C(=O)N2CCC[C@H]2Cc2nnc(-c3ccccc3)o2)c(-c2ccccc2F)s1 | 1
62 | CC(=O)OCC1=C(C(=O)O)N2C(=O)[C@@H](NC(=O)Cc3cccs3)[C@H]2SC1 | 0.8
63 | CCCN[C@H]1CCc2nc(N)sc2C1 | 1.1
64 | O=c1[nH]c(=O)n([C@H]2C[C@H](O)[C@@H](CO)O2)cc1Br | 1
65 | CC(C)(C)c1ccc(S(=O)(=O)/C=C/C#N)cc1 | 1.2
66 | C[C@H]1C[C@H]2[C@@H]3CCC4=CC(=O)C=C[C@]4(C)[C@@]3(Cl)[C@@H](O)C[C@]2(C)[C@@]1(O)C(=O)CO | 1.2
67 | CC(C)NCC(O)c1ccc(O)c(O)c1 (stereo not drawn) | 1.4 (active)
68 | CNCCCC12CCC(c3ccccc31)c1ccccc12 | 0.9
69 | COc1cc2nc(N3CCCN(C)CC3)nc(NC3CCN(Cc4ccccc4)CC3)c2cc1OC | 2.2 (active)
70 | O=C(c1ccc(Br)cc1)N1CC2C3CCC(O3)C2C1 (stereo not drawn) | 1.2
71 | CNc1cc(NS(=O)(=O)c2ccc(N)cc2)nc(NC)n1 | 0.7 (active)
72 | [Li+] | 1
73 | N#Cc1c2nc3ccccc3nc2n2ccc(NC(=O)c3cccs3)cc12 | 1.2
74 | CC(=O)Oc1ccccc1C(=O)O | 1
75 | O=C(O)C1=CCNCC1 | 1
76 | COc1cccc(NC(=O)/C=C/c2ccc(Cl)cc2)c1 | 1.1
77 | Nc1nc2c(cnn2CCc2ccccc2)c2nc(-c3ccco3)nn12 | 0.7 (active)
78 | COc1cccc(OC)c1OCCNCC1COc2ccccc2O1 (stereo not drawn) | 1.3 (active)

Row | Compound | fold change permeability
79 | Cc1c(OCC(F)(F)F)ccnc1CS(=O)c1nc2ccccc2[nH]1 (stereo not drawn) | 1.6 (active)
80 | C=C(C)C1CC=C(C(=O)O)CC1 (stereo not drawn) | 0.9
81 | Cc1cccc(-c2[nH]ncc2-c2ccc3ncccc3n2)n1 | 0.7 (active)
82 | c1ccc2c(c1)CCCC2C1=NCCN1 (stereo not drawn) | 0.7 (active)
83 | Cc1cccc(-c2[nH]c(C(C)(C)C)nc2-c2ccc3nccnc3c2)n1 | 1.4 (active)
84 | O=C1CCc2cc(OCCCCc3nnnn3C3CCCCC3)ccc2N1 | 0.9
85 | N[C@H](C(=O)O)[C@H](O)c1ccc(O)c(O)c1 | 0.9
86 | Nc1ccc(CCNc2ncnc3c2ncn3C2OC(CO)C(O)C2O)cc1 (stereo not drawn) | 1
87 | C[C@@H](c1nc(-c2ccc(C#N)cc2)cs1)[C@](O)(Cn1cncn1)c1cc(F)ccc1F | 1.2
88 | C[n+]1ccccc1CC(=O)c1ccc(Br)cc1 | 0.9
89 | CC(C)(Sc1ccc(CCN(CCCCC2CCCCC2)C(=O)NC2CCCCC2)cc1)C(=O)O | 1
90 | CC(C)C[C@H](NC(=O)[C@@H](O)[C@H](N)Cc1ccccc1)C(=O)O | 1
91 | NC(=O)OCC(COC(N)=O)c1ccccc1 | 0.8
92 | CC#C[C@]1(O)CC[C@H]2[C@@H]3CCC4=CC(=O)CCC4=C3[C@@H](c3ccc(N(C)C)cc3)C[C@@]21C | 0.8
93 | O=C(CCCN1CCC(O)(c2ccc(Cl)cc2)CC1)c1ccc(F)cc1 | 1.2
94 | N[C@@H](Cc1c[nH]c2ccccc12)C(=O)O | 1.3 (active)
95 | C#CCN(C)CCCOc1ccc(Cl)cc1Cl | 1.3 (active)
96 | CCn1cc(C(=O)O)c(=O)c2cc3c(cc21)OCO3 | 1
97 | CC1CCc2nc(N)c(C#N)c(-c3cccnc3)c2C1 (stereo not drawn) | 1
98 | O=C(O)COc1ccc(C(=O)c2cccs2)c(Cl)c1Cl | 1.4 (active)
99 | CC(/C=C/c1cccc(Oc2ccc(F)cc2)c1)N(O)C(N)=O (stereo not drawn) | 1.1
100 | CC(C)c1cccc(C(C)C)c1N1C(=O)c2ccc(O)cc2C1=O | 1.6 (active)
101 | Cc1cc(NC(=O)Nc2ccc3c(ccn3C)c2)sn1 | 1.2
102 | CN=C(N)NCCC[C@H](N)C(=O)O | 0.8
103 | C[N+](C)(C)CCOP(=O)(O)OP(=O)([O-])OC[C@H]1O[C@@H](n2ccc(N)nc2=O)C(O)[C@H]1O (stereo partly drawn) | 1.1
